According to PubChem BioAssay:

How the values were obtained:
[1] = test system: Botulinum neurotoxin type F light chain protease (Clostridium botulinum); test: Botulinum neurotoxin type F light chain protease inhibition, multiplex microsphere flow cytometry, validation set (AID 588459); conditions: multiplex microsphere protease substrate cleavage assay, at 10 µM, stronger effect = higher value
[2] = biological target: Botulinum neurotoxin type A (Clostridium botulinum) (UniProt P0DPI0); test: BoNT/A light chain protease inhibitors, biochemical, multiplex microsphere flow cytometry, validation set (AID 588460); conditions: at 10 µM, stronger effect = higher value
[3] = biological target: Lethal factor (Bacillus anthracis) (UniProt P15917); test: Lethal factor protease inhibitors, Bacillus anthracis, multiplex microsphere cleavage assay, validation set (AID 588461); conditions: flow cytometry, at 10 µM, stronger effect = higher value

Measured: inhibition

Cn1c([N+](=O)[O-])cnc1COC(N)=O
inactive: [1] 1.4% | [2] -0.6% | [3] -1.2%

C=C(C)Cn1c(NCCOC)nc2c1c(=O)[nH]c(=O)n2C
inactive: [1] 0.2% | [2] -0.3% | [3] -5.2%

COC1CCN(Cc2cn(Cc3ccccc3)nc2-c2cc3ccccc3o2)CC1
inactive: [1] 2% | [2] -0.8% | [3] -3.3%

Cc1ncc(CN2CCC(CO)(CCc3ccccc3)CC2)s1
inactive: [1] 1.3% | [2] 0.2% | [3] -3%

Cc1cc(=O)c2c(O)c(O)ccc2o1
inactive: [1] 1.8% | [2] 2.5% | [3] -0.2%

CN(C)CCOC(=O)C(c1ccccc1)C1(O)CCCC1 (configuration not stated)
inactive: [1] 2.3% | [2] -0.3% | [3] -6%

OCC1CCN(Cc2cn(Cc3ccccc3)nc2-c2cc3ccccc3o2)CC1
inactive: [1] -0.4% | [2] -0.7% | [3] -0.9%

CC(=O)OCC(=O)[C@@]1(O)CC[C@H]2[C@@H]3CCC4=CC(=O)CC[C@]4(C)[C@H]3[C@@H](O)C[C@@]21C
inactive: [1] -3.3% | [2] -3.5% | [3] -5.1%

CCOc1ccc(OCCSc2nc3ccccc3[nH]2)cc1
inactive: [1] -6.7% | [2] -1.3% | [3] -1.8%

CC1(C)OC2OC(C(=O)N/N=C/c3ccccc3F)C3OC(C)(C)OC3C2O1 (configuration not stated)
inactive: [1] 2.6% | [2] -1.3% | [3] -1.9%

O=C(NC(Nc1ccccn1)C(Cl)(Cl)Cl)c1ccccc1 (configuration not stated)
inactive: [1] -7.2% | [2] -1.5% | [3] 0.6%

O=C(c1ccc([N+](=O)[O-])cc1)N1CCSC1c1ccccc1Cl (configuration not stated)
inactive: [1] -3.8% | [2] -0.1% | [3] -1.3%

COc1ccc2oc(-c3ccco3)cc(=O)c2c1
inactive: [1] 3% | [2] -0.8% | [3] -7%

C[C@]12CC[C@H]3C(=CCc4cc(O)ccc43)[C@@H]1CCC2=O
inactive: [1] 0.5% | [2] -0.6% | [3] 2.9%

COc1ccc2c(c1)C=CC1(O2)N(CCO)c2ccccc2C1(C)C (configuration not stated)
inactive: [1] 3% | [2] -0.7% | [3] -7.3%

O=C(CC1SC(=O)NC1=O)Nc1ccc(Cl)cc1 (configuration not stated)
inactive: [1] -1.9% | [2] 0.8% | [3] -0.5%

COc1ccc(-c2noc(CCc3ccccc3)n2)cc1
inactive: [1] -8.8% | [2] -1.1% | [3] -11%

CC(C)c1cc(=O)oc2c3c4c(cc12)CCCN4CCC3
inactive: [1] 4.4% | [2] 2% | [3] -13.8%

O=C(O)c1cc(-c2ccccc2)nc2ccccc12
inactive: [1] -1.1% | [2] -0.1% | [3] -9.8%

Cc1ncc([N+](=O)[O-])n1CCO
inactive: [1] 3% | [2] -0.4% | [3] -4.2%

CCCCOc1ccc(CC(=O)NO)cc1
inactive: [1] -1.6% | [2] -0.2% | [3] 0.6%

CCCCC/C=C\C[C@H](O)/C=C/c1cccc(C[C@H](O)CCCCO)n1
inactive: [1] 2.3% | [2] 1.9% | [3] -6.2%

Cc1ccc(C(=O)Nc2ccc(O)cc2C(=O)O)cc1C
inactive: [1] 10.3% | [2] 2.6% | [3] 0.9%

COc1ccccc1OS(=O)(=O)c1ccc(NC(C)=O)cc1
inactive: [1] -1.9% | [2] 1.2% | [3] 3%

COc1ccc(OC)c(S(=O)(=O)N2CCCc3ccccc32)c1
inactive: [1] -4.6% | [2] -0.4% | [3] -0.9%

C[C@@H]1CCC[C@H](C)N1NC(=O)c1ccc(Cl)c(S(N)(=O)=O)c1
inactive: [1] 1.2% | [2] -1.2% | [3] -0.8%

N#C/C(C(N)=O)=c1/ccc2c(c1)N1C3=C(CCCC3)CC3CCCCC31N=2 (configuration not stated)
inactive: [1] -0.8% | [2] 2.4% | [3] -2.3%

CN(C)CCN(Cc1cccs1)c1ccccn1
inactive: [1] 2.5% | [2] -0.3% | [3] -1.6%

C=CCc1ccc(OCC(O)COc2ccc(CC=C)cc2OC)c(OC)c1
inactive: [1] 5.2% | [2] -0.2% | [3] -6.2%

CC(C)C1Cc2[nH]c(=O)c(C(=O)O)cc2CO1 (configuration not stated)
inactive: [1] 2.3% | [2] -0.9% | [3] -1.4%

CC(C)CN1CCN(Cc2cccn2-c2ccccn2)CC1CCO (configuration not stated)
inactive: [1] -0.4% | [2] -0.5% | [3] 3.6%

O=C1C2C3C=CC(C4CC34)C2C(=O)N1/N=C/c1ccc(-c2ccc([N+](=O)[O-])cc2)o1 (configuration not stated)
inactive: [1] 2.1% | [2] 3.4% | [3] -1.8%

COc1cc(C2Nc3ccccc3C(=O)N2c2ccccc2)ccc1O (configuration not stated)
inactive: [1] 0.9% | [2] 0% | [3] -4.4%

O=C(O)C1CSC(c2ccco2)N1 (configuration not stated)
inactive: [1] -2.3% | [2] -2.5% | [3] -0.8%

CC(=O)c1ccc(CCCCCCCCCC(=O)O)s1
inactive: [1] 1.9% | [2] 0.3% | [3] -1%

O=C(Cc1ccccc1)NCC(=O)OCC(=O)c1ccccc1Cl
inactive: [1] 1% | [2] -2.5% | [3] -9.6%

CCOC(=O)C(=Cc1ccccc1OC)C(=O)OCC
inactive: [1] -0.7% | [2] -2.6% | [3] -6.9%

COc1ccc(OCc2cccc(C(=O)NN)c2)cc1
inactive: [1] 0.1% | [2] 1.2% | [3] -6.1%

COCc1cc(=O)[nH]c(Nc2nc3ccccc3o2)n1
inactive: [1] -3.7% | [2] -0.7% | [3] 0.7%

COc1ccccc1N1CCN(CC(O)COc2cccc3ccccc23)CC1 (configuration not stated)
inactive: [1] -2% | [2] -2.3% | [3] -6.6%

COc1ccc2[nH]c3c(=O)n(/N=C/[C@H]4C(C)C=C(C)CC4C)c(=O)[nH]c3c2c1 (some centres not stated)
inactive: [1] -1.7% | [2] -0.6% | [3] 7.1%

CCCCC[C@H](O)/C=C/[C@@H]1[C@@H](CCCCCCC(=O)O)[C@@H](O)C[C@H]1O
inactive: [1] -2.9% | [2] -1.3% | [3] 0.1%

C/C(=N\NC(=O)c1ccccc1[N+](=O)[O-])c1ccc(Br)s1
inactive: [1] 1.5% | [2] 1.6% | [3] 5.5%

NC(=O)N1c2ccccc2C=Cc2ccccc21
inactive: [1] 1.3% | [2] -0.2% | [3] 8.1%

CCOc1ccc(C(=O)NC(C)C2COc3ccccc3O2)cc1 (configuration not stated)
inactive: [1] -6.8% | [2] -0.6% | [3] -4.7%

COc1ccc(/C=C\c2nc(=O)c3ccccc3o2)cc1
inactive: [1] -0.6% | [2] -0.8% | [3] -3.7%

COc1ccc(C(=O)Nc2ncc3c(n2)CC(C)CC3=O)cc1 (configuration not stated)
inactive: [1] -1.5% | [2] -0.9% | [3] -4.5%

COc1cccc(OC)c1C(=O)Nc1nc2ccc([N+](=O)[O-])cc2s1
inactive: [1] 7.7% | [2] 3.3% | [3] 7.5%

COC(=O)C1[C@H]2C(=O)N(Cc3cccs3)C[C@]23C=C[C@H]1O3 (some centres not stated)
inactive: [1] -0.5% | [2] -0.7% | [3] -4%

CCCCCC(=O)O[C@]1(C(C)=O)CC[C@H]2[C@@H]3CCC4=CC(=O)CC[C@]4(C)[C@H]3CC[C@@]21C
inactive: [1] 1.9% | [2] 1.3% | [3] -1.6%

CC(=O)NC1C(OCc2ccccc2)OC(COC(C)=O)C(OC(C)=O)C1OC(C)=O (configuration not stated)
inactive: [1] -1.4% | [2] -1.9% | [3] -2.2%

COc1ccc(C)cc1S(=O)(=O)Nc1ccc(F)cc1
inactive: [1] 1.1% | [2] -0.3% | [3] 0.5%

O=C1c2ccccc2C2(c3ccccc3)NCCN12 (configuration not stated)
inactive: [1] -1.6% | [2] -1.3% | [3] 8.5%

COc1ccc(CCNC(=O)c2c(O)c3c([nH]c2=O)CCCC3)cc1
inactive: [1] 2.6% | [2] 0.3% | [3] -14.2%

CC(C)C(=O)Nc1c(O)c2ccccc2[nH]c1=O
inactive: [1] 3.5% | [2] -0.8% | [3] 1.1%

Cc1ccc2c(c1)C1(C(=O)N2)N2CCCC2C(C(=O)c2ccc3ccccc3c2)C12C(=O)Nc1ccccc12 (configuration not stated)
inactive: [1] 0% | [2] -1% | [3] -10%

CC12CCC(C(=O)Nc3ccccc3Br)(C/C1=N\O)C2(C)C (configuration not stated)
inactive: [1] -3.6% | [2] -0.7% | [3] -6.5%

O=c1c2ccccc2nc2n1CCCN2
inactive: [1] -4.6% | [2] -2.9% | [3] -7.9%

CCc1cc(=O)oc2cc3occ(-c4ccc(OC)c(F)c4)c3cc12
inactive: [1] 2.2% | [2] -0.9% | [3] -2.7%

CCOc1cccc(N2C(=O)CC(N(CCc3ccc(OC)c(OC)c3)C(=O)CC)C2=O)c1 (configuration not stated)
inactive: [1] 4.3% | [2] 0.7% | [3] 0.4%

O=C(CCC1CCCN(C(=O)c2ccsc2)C1)NCc1ccc(F)c(F)c1 (configuration not stated)
inactive: [1] 2.2% | [2] -0.6% | [3] -6.8%

COC(=O)c1ccc(OCCCCN2CC(C)OC(C)C2)cc1 (configuration not stated)
inactive: [1] -4.5% | [2] 0.2% | [3] 4%

CC1=NN(C(=O)c2ccc(Br)cc2)C(O)(c2ccccc2)C1 (configuration not stated)
inactive: [1] -2.9% | [2] -0.4% | [3] 4.5%

Cc1ncc(C(=O)O)c(C(=O)O)c1N
inactive: [1] 0.4% | [2] -0.1% | [3] 2.4%
